# Laboratory results reported in PubChem BioAssay (EPA / NIEHS).
# Where “and” joins values, the source holds several entries; their conditions need not be identical. Equal entries are not always repeated. Where a structure was tested more than once in an assay, its records may differ in their call. Calls of active or inactive are those of the source. Rule for the calls: active = hit-call score of the fitted dose curve at least 0.9, where 1 is the maximum; inactive = score below 0.9.
# Assay: BSK_3C_Proliferation: Cell Proliferation Assessment in the BioMAP Diversity Plus: 3C Assay (AID 2283006);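 for AC50: potency may reflect either rise or fall in cell number versus DMSO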
# Conditions: primary human endothelial cells (HUVEC)
# Procedure: BSK_3C is a cell-based, multiplexed-readout assay that uses umbilical vein endothelium, a human vascular primary cell, with measurements taken at 24 hours after chemical dosing in a 96-well plate.BSK_3C_Proliferation is an assay component measured in the BSK_3C assay. It measures 0.1% sulforhodamine related to cell proliferation using Sulforhodamine staining technology.Data from the assay component BSK_3C_Proliferation was analyzed into 1 assay endpoint. This assay endpoint, BSK_3C_Proliferation, was analyzed with bidirectional fitting relative to DMSO as the negative control and baseline of activity. Using a type of viability reporter, measures of total protein for gain or loss-of-signal activity can be used to understand the viability at the cellular-level. Furthermore, this assay endpoint can be referred to as a secondary readout, because this assay has produced multiple assay endpoints where this one serves a viability function. To generalize the intended target to other relatable targets, this assay endpoint is annotated to the cell cycle intended target family, where the subfamily is proliferation.
# The levels of cell surface (or secreted, indicated by the prefix "s") biomarker endpoints were measured by ELISA. Overt cytotoxicity to cells in confluent adherent cultures (all systems other than the BT system) was assessed by measuring total protein levels using sulforhodamine B (SRB) staining in parallel cultures at the time of biomarker measurements, indicated as SRB endpoints. For proliferation assays for adherent cell types, individual cell types are cultured at sub-confluence and relative cell numbers quantified by SRB staining at time points optimized for each system (48 h: 3C and CASM3C systems; 72 h: BT and HDF3CGF systems; 96 h: SAg system). SRB was performed by staining cells with 0.1% SRB after fixation with 10% TCA and reading wells at 560 nm.Viability and proliferation of PBMC (T cells) was quantified by Alamar Blue reduction for the SAg and BT systems. For PBMC viability (referred to as PBMC Cytotoxicity within the assay endpoint names), cells were plated (75,000/well in a 96-well plate) and then chemical samples added for 1 h before addition of activators, SEB and TSST-1 (20 ng/mL final concentration each). Cells were incubated for 90 h. Then, Alamar Blue (20 uL/well) (Invitrogen, Cat DAL1100) was added for 6 h, and the plates were read with a fluorescence microplate reader at 546/580 nm (excitation/emission). For PBMC proliferation, cells were plated and activated as above but incubated for only 16 h prior to addition of Alamar Blue. Plates were read after 6 h.
SMILES,outcome,AC50
C[C@@H]1CCN(C(=O)[C@H](CCCN=C(N)N)NS(=O)(=O)c2cccc3c2NC[C@H](C)C3)[C@@H](C(=O)O)C1,inactive,–
CCN(CC)C(=O)N(CC)CC,inactive,–
CCCCN(CCCC)C(=O)N(CCCC)CCCC,–,4.03 µM (active)
O=C1OC[C@H](Cc2cccc(O)c2)[C@H]1Cc1cccc(O)c1,inactive,–
O=CN1CCOCC1,inactive,–
CCCCCCC(CO)CCCC (stereo not given),–,37.6 µM (active) and 31.2 µM (active)
COc1cc(Cl)c(OC)cc1N,inactive,–
CN(C)C(=S)SC(=S)N(C)C,–,19.9 µM (active)
IC(I)I,inactive,–
CN(c1nccc(=O)[nH]1)C1CCN(c2nc3ccccc3n2Cc2ccc(F)cc2)CC1,inactive,–
CSCCC=O,inactive,–
CC(=O)c1c(C)c([N+](=O)[O-])c(C(C)(C)C)c([N+](=O)[O-])c1C,inactive,–
CS(=O)(=O)c1ccc(C2=C(c3ccccc3)C(=O)OC2)cc1,inactive,–
CC(C=O)Cc1ccc(C(C)(C)C)cc1 (stereo not given),–,30.9 µM (active)
Cc1cc(CCC(=O)OCCOCCOCCOC(=O)CCc2cc(C)c(O)c(C(C)(C)C)c2)cc(C(C)(C)C)c1O,inactive,–
CC1(C)C2=CCCC(C)(C)[C@]23CC[C@H]1C3,–,31.7 µM (active)
Clc1cc(Cl)c(-c2c(Cl)c(Cl)cc(Cl)c2Cl)cc1Cl,–,16.7 µM (active)
COc1ccc(OC)c(N=Nc2c(O)ccc3ccccc23)c1,–,12.6 µM (active)
CC=Cc1ccc(OCC)c(O)c1,inactive,–
Oc1c(Cl)cc(Cl)c(Cl)c1Cc1c(O)c(Cl)cc(Cl)c1Cl,–,2.22 µM (active)

SMILES,outcome,AC50
C=C(C)[C@H]1CC=C(C)C(=O)C1,inactive,–
C=CC(C)(O)CCC=C(C)C (stereo not given),inactive,–
C=C(C)C(=O)OCCOCCOCCOC(=O)C(=C)C,inactive,–
CCCCCCCCCCCCCCCC(=O)OC/C=C(C)/C=C/C=C(C)/C=C/C1=C(C)CCCC1(C)C,–,4.06 µM (active)
C=C(C)C(=O)OCCOCCOCCOCCOC(=O)C(=C)C,inactive,–
C1=CC2C3C=CC(C3)C2C1 (stereo not given),inactive,–
CCOC(=O)C(C#N)=C(c1ccccc1)c1ccccc1,–,20 µM (active) and 8.88 µM (active)
CC1(C)CCC[C@]2(C)[C@H]3CCO[C@]3(C)CC[C@@H]12,–,32.6 µM (active) and 33.6 µM (active)
CCCCCC(C=O)=Cc1ccccc1,–,30.8 µM (active)
CCCCOC(=O)CCCCCCCC(=O)OCCCC,inactive,–
CS(=O)(=O)OCCCCOS(C)(=O)=O,inactive,–
CC(CN=Cc1ccccc1O)N=Cc1ccccc1O (stereo not given),inactive,3.97 µM (active)
c1ccc2cc(Nc3ccc(Nc4ccc5ccccc5c4)cc3)ccc2c1,inactive,–
CN(C)C(=O)Nc1ccc(Oc2ccc(Cl)cc2)cc1,inactive,–
C=C(C)C(=O)OCC(CC)(COC(=O)C(=C)C)COC(=O)C(=C)C,–,13.9 µM (active)
O=C1c2ccccc2C(=O)c2c(O)ccc(O)c21,–,2.95 µM (active)
c1ccc(CCc2ccccc2)cc1,–,22.7 µM (active)
CC(=O)Nc1ccc(C(=O)CCl)cc1,–,6.13 µM (active)
c1ccc(Oc2ccccc2)cc1,–,31.2 µM (active)
